High-throughput results deposited in PubChem BioAssay by National Center for Advancing Translational Sciences (NCATS).
G9a block: G9a (human) methyltransferase inhibition | Q96KQ7 | G9a H3K9 monomethylation, AlphaScreen, 2 h | Potency, µM (top dose mostly 102 µM), hits mostly inhibitors | 350,000 compounds, 8.8% hits; also: nearly all actives have a fitted effect of over 75% in size
Target sequence (Q96KQ7 913-1193 limits assumed): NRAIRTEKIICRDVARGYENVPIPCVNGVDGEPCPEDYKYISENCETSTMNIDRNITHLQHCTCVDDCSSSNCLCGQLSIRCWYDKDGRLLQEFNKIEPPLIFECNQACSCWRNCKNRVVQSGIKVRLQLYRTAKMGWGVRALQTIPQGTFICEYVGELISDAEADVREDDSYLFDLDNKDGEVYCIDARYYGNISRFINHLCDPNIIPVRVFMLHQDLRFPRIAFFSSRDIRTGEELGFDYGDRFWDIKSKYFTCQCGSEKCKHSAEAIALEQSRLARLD
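Compounds were preincubated with 20 nM G9a for 15 min, after which biotinylated H3K9 peptide (500 nM) and SAM (20 uM) started a 2 h room-temperature reaction. Monomethylated product was quantified by antibody-based AlphaScreen chemiluminescence.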
BAZ2B block: BAZ2B (human) inhibition; Potency, µM (highest dose often 114 µM), usual class: inhibitors; Q9UIF8; 360,000 compounds, 4.4% hits; AID 504333; AlphaScreen BAZ2B-H3K14Ac peptide displacement; also: nearly all actives have a fitted effect of over 60% in size
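AlphaScreen luminescence quantifies BAZ2B engagement of H3K14Ac peptide; the protein and biotinylated peptide are both at 50 nM final, buffer PBS pH 7.4 with 0.01% Tween-20, all steps at room temperature.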
JMJD2A Tudor: blocks the human JMJD2A Tudor domain | AlphaScreen JMJD2A-Tudor / H3K4me3 peptide binding | 390,000 compounds, 4.4% hits | AID 504339 | Potency, µM (titrated, usually from 114 µM), hits mostly inhibitors | O75164; also: nearly all actives have a fitted effect of over 50% in size
HP1b chromo inh: blocks HP1-beta chromodomain binding to methylated histone tails. P83916. AlphaScreen HP1-beta / biotin-H3K9me3 peptide binding. Potency, µM (series often up to 114 µM), usual class: inhibitors. 390,000 compounds, 0.56% hits. AID 540317; also: nearly all actives have a fitted effect of over 70% in size
Target sequence (P83916 whole entry, looked up): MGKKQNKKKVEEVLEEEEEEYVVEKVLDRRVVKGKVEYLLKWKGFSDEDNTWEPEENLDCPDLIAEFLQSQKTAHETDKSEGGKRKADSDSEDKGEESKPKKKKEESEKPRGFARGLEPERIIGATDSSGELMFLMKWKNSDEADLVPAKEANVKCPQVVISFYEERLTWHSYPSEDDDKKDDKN
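Compound inhibition of the preformed complex between 50 nM HP1-beta and 50 nM biotinylated H3K9me3 peptide was read by AlphaScreen. Buffer was PBS pH 7.4 with 0.01% Tween-20. Incubations ran 30 min at room temperature, with 10 ug/mL donor/acceptor beads.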
Six1-Eya2 blk: inhibitors of human Six1/Eya2 interaction. Q15475+O00167. AlphaScreen GST-Six1/His-Eya2 binding, biochemical; hits give low values. activity change, % (test concentration not listed). 360,000 compounds, 0.56% hits. AID 651725; in the data active = activity change below about -65%; inconclusive = mostly about -30% to -63%
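Homogeneous AlphaScreen proximity assay pairing GST-Six1 with His-tagged Eya2 (added as 5X mix: 250 nM and 500 nM) in 50 mM Tris pH 8.0, 300 mM NaCl, 1 mM TCEP. Glutathione donor and nickel acceptor beads; 1 h, 37 °C, dark.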
CtBP-E1A inh: inhibitors of CtBP/E1A interaction; AlphaScreen GST-E1A/His-CtBP binding, 1536-well; hits give low values; 340,000 compounds, 0.49% hits; AID 651724; activity change, % (concentration not given with the values); in the data active = activity change below about -65%; inconclusive = mostly about -30% to -63%
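AlphaScreen with 125 nM GST-E1A and 125 nM His-CtBP (5X stocks) in Tris pH 8.0, 300 mM NaCl, BSA, Tween 20, TCEP. Compounds preincubated 2 h at 37 deg C, then glutathione donor/nickel acceptor beads added for 1 h at 37 deg C in dark.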
Numbers stand for hits; . = inactive; ? = inconclusive; / = no result shown; [ ] = dose if it differs, or a comment. Most compounds without a hit are left out; they make up all but 10% or so of the library. Unless noted, calls follow the shape of the dose curve; as a rule, active = well fitted inhibition curve with a large enough effect; inconclusive = small, poorly fitted or top-dose-only effect; inactive = no such curve, though single readings can be large or run the other way.

SMILES | G9a block | BAZ2B block | JMJD2A Tudor | HP1b chromo inh | Six1-Eya2 blk | CtBP-E1A inh
O=C(CCS(=O)(=O)Cc1ccccc1)Nc1nncs1 | 45µM | . | . | . | . | .
O=C(NNS(=O)(=O)c1ccc(C(=O)NC2CCCC2)cc1)c1ccncc1 | 50µM | . | 1.3µM | . | . | .
COc1ccccc1CNC(=O)c1ccc2c(c1)nc(C)n2-c1cccc(C)c1 | . | . | . | . | / | /
Cc1cccc(NC(=O)C(=O)NCC(c2cccnc2)N2CCOCC2)c1 (stereo not drawn) | . | . | . | . | / | /
NNC(=S)NCc1ccco1 | . | . | 89.1µM | . | . | .
CCCCC(=O)Nc1nnc(-c2ccco2)o1 | . | 79µM | 10µM | . | . | .
CCOc1ccc(CCNC(=O)CCCn2c(=O)c3cccn3c3cccnc32)cc1 | . | . | . | . | / | /
CCOc1cccc(C=Nc2cc(C)cc(C)c2O)c1O | ? | ? | 18µM | . | . | .
COc1ccc(N2CCN(C(=O)c3cn(C4CCCC4)c(=O)c4c3c3ccccc3n4C)CC2)cc1 | 32µM | ? | 14µM | ? | ? | ?
COc1cc(C2CC(=O)Oc3ccc(O)cc32)cc(OC)c1OC (stereo not drawn) | 16µM | / | / | / | / | /
Cc1ccc(S(=O)(=O)c2nc(-c3cccs3)oc2SC(C)c2ccccc2)cc1 (stereo not drawn) | ? | . | . | . | / | /
CCOc1ccc(N=Nc2c(N)[nH][nH]c2=O)cc1 | 3.5µM | ? | 79µM | . | . | .
CCOC(=O)c1c(C)n(C)c2ccc(O)c(CN(C)C)c12 | ? | . | . | . | . | .
Cn1cnc([N+](=O)[O-])c1Oc1ccc2ccccc2c1 | 50µM | . | . | . | . | .
COc1cc(NC(=O)CCn2cnc3ccccc3c2=O)cc(OC)c1 | . | . | . | . | / | /
C=CCn1c(SCc2nc3sc(C(=O)O)c(C)c3c(=O)[nH]2)nnc1-c1ccc(C(C)(C)C)cc1 | 14.1µM | 50.1µM | 28.2µM | . | . | .
CCOC(=O)NNC1CC(=O)N(c2ccccc2)C1=O (stereo not drawn) | ? | . | . | . | . | .
CCOc1ccc(OCCOCCN2CCCC2)cc1 | 8.91µM | ? | 28.2µM | . | . | /
CC(=O)Nc1nonc1-c1nnc(SCC(=O)Nc2ccc(C)c(Cl)c2)n1C | . | . | . | . | / | /
CSc1nsc(/C=C/Nc2ccc(Cl)cc2)c1C#N | .[12.7 µM] | ? | . | . | . | .
CC(C)c1ccc(NC(=O)c2cn(C3CCCC3)c(=O)c3c2c2ccccc2n3C)cc1 | . | . | . | . | / | /
O=c1cc(O)nc(-c2ccc(Cl)cc2)s1 | 28µM | . | . | . | . | .
Cc1cccc(C(=O)c2c(N)sc3c2CCC(C)C3)c1 (stereo not drawn) | 45µM | . | ? | ? | . | .
CN1/C(=C\C(=O)Nc2ccc(Cl)cc2)C(C)(C)c2ccccc21 | ? | . | . | . | . | .
O=C(Cn1cc(S(=O)(=O)Cc2ccccc2F)c2ccccc21)N1CCOCC1 | 22µM | . | . | . | . | .
SMILES | G9a block | BAZ2B block | JMJD2A Tudor | HP1b chromo inh | Six1-Eya2 blk | CtBP-E1A inh
COc1cc(/C=C2\CCC/C(=C\c3ccc(O)c(OC)c3)C2=O)ccc1O | 45µM | ? | 28µM | ? | . | .
Cc1ccccc1Nc1nnc(SCc2cc([N+](=O)[O-])cc3c2OCOC3)s1 | ? | . | . | . | . | .
O=C(COc1ccccc1Cl)N(Cc1cccc(F)c1)C1CCS(=O)(=O)C1 (stereo not drawn) | . | . | . | . | / | /
CCN1CCCc2cc(CN(CCN3CCOCC3)C(=S)Nc3ccc(C)cc3)ccc21 | 13µM | 13µM | ? | ? | ? | ?
CN(Cc1ccco1)c1ccnc(-c2cccc(C#N)c2)n1 | .[0.501 µM] | / | / | / | / | /
Cc1ccc(/C=N/NC(=O)Cn2nnc(N)n2)cc1 | .[12.7 µM] | . | . | . | . | .
CCOc1ccc(C(C)(N)C(=O)O)cc1 (stereo not drawn) | ? | . | 3.55µM | . | . | .
O=C(O)CNS(=O)(=O)Cc1ccccc1 | . | . | . | . | . | .
COc1ccc(OC)c(N=C2C(=O)Nc3ccccc32)c1 | ? | ? | . | . | . | .
CCc1nnc2c3ccccc3nc(N3CCN(c4cc(C)ccc4C)CC3)n12 | . | . | . | . | / | /
CC1=C(C#N)C(=O)NC(=O)/C1=C\c1ccc(-c2ccc(C)cc2[N+](=O)[O-])o1 | 17.8µM | 44.7µM | 31.6µM | ? | . | .
C=CC(=O)Nc1ccc(CN2C(=O)N(c3c(Cl)c(OC)cc(OC)c3Cl)Cc3cnc(NCCCCN(CC)CC)nc32)cc1 | / | / | 56µM | ? | . | .
COc1ccc(CCNC(=O)CCCCn2c(=O)c3ccccc3n(Cc3cc(C)ccc3C)c2=O)cc1OC | . | . | . | . | / | /
CC(=O)N1CCc2c(sc3c2c(=O)n(Cc2ccccc2)c(=O)n3CC(=O)Nc2ccc(C)c(F)c2)C1 | . | . | . | . | / | /
O=C(NNC(=S)NC(=O)c1cccc([N+](=O)[O-])c1)c1ccc(O)cc1 | 20µM | . | . | . | . | .
COC(=O)c1ccc(Cn2c(=O)cc(C)c3c(C)nn(C)c32)cc1 | . | . | . | . | / | /
COc1ccc(NS(=O)(=O)c2cc(-c3cnc(C4CC4)o3)ccc2C)cc1 | 50µM | ? | ? | . | . | /
CC(NC(=O)/C(=C\c1ccco1)NC(=O)c1ccco1)C(=O)O (stereo not drawn) | 35µM | . | . | . | . | .
CCc1ccc(NC(=O)CC2C(=O)N(c3cccc(OC)c3)C(=O)N2C2CCCC2)cc1 (stereo not drawn) | 7.94µM | ? | . | . | / | /
COc1ccc(NC(=O)Cn2nc3c(cc2=O)CCCC3)cc1Cl | . | . | . | . | / | /
CCNC(=O)/N=C1/NC(=O)C(C(C)C)O1 (stereo not drawn) | ? | . | 7.9µM | . | . | .
O=C(NC1CCCCC1NC(=O)c1cccs1)c1cccs1 (stereo not drawn) | .[2.33 µM] | . | . | . | . | .
COc1ccccc1CNC(=O)CSc1ccsc1[N+](=O)[O-] | 50µM | ? | . | . | . | .
CCN(CC)c1ccc(NC(=O)c2cnn(-c3ccccc3)c2-n2cccc2)c(C)c1 | ? | . | . | . | / | /
COc1ccc(NC(=O)C2C3C=CC4(O3)C2C(=O)N(CCCN2CCCCC2)C4C(=O)NC2CCCC(C)C2C)cc1 (stereo not drawn) | 45µM | . | . | . | . | .
CCOC(=O)c1cnc2ccc(C)cc2c1Nc1ccc(N2CCOCC2)cc1 | 40µM | 35µM | 28µM | 22µM | ? | ?
